# Hits are enriched below; roughly 1.2% of the tested compounds scored in any of these assays.
# BRCT inh green – BRCA1 BRCT-phosphoprotein interaction inhibition; P38398; BRCA1 BRCT-phosphopeptide binding, green fluorescence polarization; Potency, µM (doses to about 76.9 µM), for inactives: top-dose activity change, negative = inhibition, most hits filed as inhibitors; 75,000 compounds, 0.05% hits; AID 875;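 also: potency is read from the fitted curve at half-maximal effect; plate controls were peptide without protein for full effect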
# Target sequence (P38398 whole entry, looked up): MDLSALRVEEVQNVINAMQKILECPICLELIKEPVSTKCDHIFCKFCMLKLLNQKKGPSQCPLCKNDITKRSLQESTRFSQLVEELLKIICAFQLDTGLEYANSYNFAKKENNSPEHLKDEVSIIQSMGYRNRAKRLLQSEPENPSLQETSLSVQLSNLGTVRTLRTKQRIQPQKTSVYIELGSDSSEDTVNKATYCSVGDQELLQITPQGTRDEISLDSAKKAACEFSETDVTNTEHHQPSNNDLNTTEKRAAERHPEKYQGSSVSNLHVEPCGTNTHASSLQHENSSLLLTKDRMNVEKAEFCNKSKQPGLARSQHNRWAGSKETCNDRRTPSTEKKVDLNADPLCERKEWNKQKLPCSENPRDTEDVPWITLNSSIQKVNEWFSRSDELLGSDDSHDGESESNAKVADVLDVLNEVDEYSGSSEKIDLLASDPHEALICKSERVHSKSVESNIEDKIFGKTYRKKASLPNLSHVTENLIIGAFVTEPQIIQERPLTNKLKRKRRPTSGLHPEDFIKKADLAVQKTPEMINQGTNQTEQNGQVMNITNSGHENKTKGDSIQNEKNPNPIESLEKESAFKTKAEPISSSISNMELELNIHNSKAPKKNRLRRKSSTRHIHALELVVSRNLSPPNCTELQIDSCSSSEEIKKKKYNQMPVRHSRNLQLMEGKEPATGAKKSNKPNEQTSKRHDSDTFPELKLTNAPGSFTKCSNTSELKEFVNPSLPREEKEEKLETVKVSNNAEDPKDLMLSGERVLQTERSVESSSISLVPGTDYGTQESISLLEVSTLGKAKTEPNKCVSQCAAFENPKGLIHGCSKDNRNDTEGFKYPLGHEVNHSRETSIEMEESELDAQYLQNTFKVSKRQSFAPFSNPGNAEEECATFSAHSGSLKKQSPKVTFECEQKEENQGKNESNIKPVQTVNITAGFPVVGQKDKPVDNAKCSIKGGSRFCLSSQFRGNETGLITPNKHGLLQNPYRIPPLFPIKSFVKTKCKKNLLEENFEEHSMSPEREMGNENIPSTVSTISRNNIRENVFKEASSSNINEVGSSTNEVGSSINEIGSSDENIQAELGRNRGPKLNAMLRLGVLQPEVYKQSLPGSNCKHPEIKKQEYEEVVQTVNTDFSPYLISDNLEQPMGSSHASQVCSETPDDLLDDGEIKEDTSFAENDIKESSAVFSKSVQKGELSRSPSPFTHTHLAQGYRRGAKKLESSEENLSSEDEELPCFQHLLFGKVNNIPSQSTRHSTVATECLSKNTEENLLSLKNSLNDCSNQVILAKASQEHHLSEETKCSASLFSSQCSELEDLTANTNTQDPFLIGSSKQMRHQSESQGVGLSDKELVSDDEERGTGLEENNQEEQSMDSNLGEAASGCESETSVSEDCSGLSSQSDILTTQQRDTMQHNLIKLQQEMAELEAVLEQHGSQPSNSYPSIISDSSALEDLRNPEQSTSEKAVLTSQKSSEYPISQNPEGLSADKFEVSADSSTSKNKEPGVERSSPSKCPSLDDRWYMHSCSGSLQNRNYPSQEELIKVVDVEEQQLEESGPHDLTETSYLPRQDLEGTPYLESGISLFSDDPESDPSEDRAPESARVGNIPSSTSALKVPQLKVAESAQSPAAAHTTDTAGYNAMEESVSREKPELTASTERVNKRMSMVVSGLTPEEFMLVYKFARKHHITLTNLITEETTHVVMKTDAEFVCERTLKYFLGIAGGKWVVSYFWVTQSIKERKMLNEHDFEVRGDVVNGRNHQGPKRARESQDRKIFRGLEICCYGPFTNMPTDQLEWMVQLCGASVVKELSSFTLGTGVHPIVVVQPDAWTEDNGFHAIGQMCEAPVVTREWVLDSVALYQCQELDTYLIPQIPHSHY
#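 Compounds were incubated for 12 min at room temperature with a complex of 100 nM fluorescein-tagged pBACH1 decapeptide and 250 nM His-tagged BRCT protein. Buffer was phosphate pH 7.3 with EDTA, DTT and Tween 20. Disruption of binding lowers the polarization signal.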
# BRCT PPI red – disrupts BRCA1 BRCT binding to phosphoprotein, red fluorophore readout | BRCT-phosphopeptide binding, red fluorescence polarization | Potency, µM (doses to about 76.9 µM), for the others: at the top dose activity change, negative = inhibition, hits mostly inhibitors | P38398 | AID 892 | 75,000 compounds, 0.03% hits; also: % is scaled to controls: 0 for no effect and ±100 for the full control effect
#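 Fluorescence polarization: 100 nM His-tagged BRCA1 BRCT with 100 nM TAMRA-labelled phospho-BACH1 decapeptide, phosphate buffer pH 7.3 with 150 mM NaCl, DTT, 0.01% Tween 20; 12 min RT. Binding inhibition seen as FP decrease.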
# Hsp90 Hop PPI – changes Hsp90-Hop TPR2A binding signal, up or down | AlphaScreen TPR2A-His6 binding biotin-Hsp90 C-terminal peptide | 71,000 compounds, 0.44% hits | AID 595 | Potency, µM (top dose mostly 57 µM), for the others: at the highest dose activity change, negative = inhibition; active = well fitted curve in either direction with a large enough effect; inconclusive = small, poorly fitted or top-dose-only effect, or another doubt; also: potency is read from the fitted curve at half-maximal effect; % is scaled to controls: 0 for no effect and ±100 for the full control effect
# YjeE inh – displaces an ADP probe from E. coli YjeE (TsaE). Potency, µM. P0AF67. 71,000 compounds, 0.05% hits. purified YjeE enzyme, qHTS inhibition assay
#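 Purified YjeE (10 uM) with BODIPY Texas Red-labeled ADP probe (2 uM); compounds pin-transferred, 15 min at room temperature. Binding inhibition read as decreased fluorescence polarization; ADP titration as control.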
# GBA mod – human lysosomal glucosylceramidase modulation. P04062. purified enzyme, resorufin glucoside fluorescence (screen aimed at inhibitors), 20 min. Potency, µM. 48,000 compounds, 1.1% hits. AID 360; in the data active = potency below about 15 µM; inconclusive = mostly about 16 µM to 33 µM;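 also: potency is read from the fitted curve at half-maximal effect; the screen sought inhibitors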
#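 Normal human glucocerebrosidase (0.2 nM final) was assayed with resorufin β-D-glucopyranoside (30 uM final) in 50mM citric acid/KH2PO4, 10mM sodium taurocholate, 0.01% tween-20, pH 5.9. Compounds were titrated; fluorescence (Ex 548, Em 600) read after 20 min at RT.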
# Pol III holo inh – blocks replication by bacterial DNA polymerase III holoenzyme; reconstituted DNA polymerase III holoenzyme replication, biochemical; Potency, µM (doses to about 57.1 µM), for inactives: at the top dose activity change, negative = inhibition; 71,000 compounds, 0.25% hits; AID 603; also: potency is read from the fitted curve at half-maximal effect; % is scaled to controls: 0 for no effect and ±100 for the full control effect
#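 Reconstituted *E. coli* holoenzyme (0.35 nM Pol III, 1 nM beta, 154 nM SSB, 2 nM primase) was preincubated with compound for 15 min at RT. Synthesis on 1.4 nM ssM13Gori ran 35 min, then was stopped with PicoGreen/EDTA and read as dsDNA fluorescence.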
# Starred values were filed as active, the others as inactive; i = inactive; u = inconclusive; x = not tested or not shown; ! = not confirmed by another sample; [ ] = remark or other dose. Unless noted, calls follow the shape of the dose curve; as a rule, active = well fitted curve in the direction sought with a large enough effect; inconclusive = small, poorly fitted or top-dose-only effect, or another doubt; inactive = no such curve, though single readings can be large; an effect the other way counts as inactive or inconclusive.
SMILES,BRCT inh green,BRCT PPI red,Hsp90 Hop PPI,YjeE inh,GBA mod,Pol III holo inh
Cc1ccccc1-c1cc(N(C)C)ncn1,-2%,1%,-4%,i,x,-7%
CC1=C(C(=O)Nc2ccccc2)C(c2ccco2)C(C#N)=C(SCC(=O)Nc2cccc(C)c2C)N1 (stereo unspecified),3%,0%,0%,i,8.5*,1%
COc1ccccc1/C=N/n1cnnc1,-2%,0%,-7%,i,x,0%
CC(C)C1=CC2=CC[C@H]3[C@@](C)(CCC[C@]3(C)C(=O)O)[C@@H]2CC1,x,x,-1%,i,x,-4%
O=C(COc1ccc(S(=O)(=O)NC2CCCCC2)cc1Cl)NCc1cccnc1,3%,1%,-3%,i,u,5%
COc1cccc(Nc2ncc3nc(CCc4ccccc4)c(=O)n(C4CC4)c3n2)c1,42%,1%,-7%,i,x,-9%
O=C(c1c(O)c2ccc(Cl)cc2[nH]c1=O)C1CC1,-2%,-3%,-5%,i,x,-10%
Cc1ccccc1-c1nccc(NCc2cccs2)n1,0%,1%,12%,i,x,-5%
O=C(O)C1Nc2c(O)cccc2C2C=CCC12 (stereo unspecified),-13%,-19%,25µM*,i,x,3.2µM*
O=C(Nc1cc(C(=O)Nc2ccc(S(=O)(=O)O)cc2S(=O)(=O)O)cc(C(=O)Nc2ccc(S(=O)(=O)O)cc2S(=O)(=O)O)c1)Nc1cc(C(=O)Nc2ccc(S(=O)(=O)O)cc2S(=O)(=O)O)cc(C(=O)Nc2ccc(S(=O)(=O)O)cc2S(=O)(=O)O)c1,-3%,48%,u,i,x,4µM*
COc1ccc2nc(SCC(=O)N3CCCCCC3)c(C#N)cc2c1,5%,-2%,6%,i,>77,-3%
CC1(C)Cc2ccccc2-c2nnc(-c3ccccc3)n21,1%,-1%,x,x,x,x
NC(CSCSCC(N)C(=O)O)C(=O)O (stereo unspecified),0%,1%,x,x,x,x
O=C(Cn1cccc1)Nc1ccc(OC(F)(F)F)cc1,-8%,-3%,0%,i,15*,1%
Cc1c(Cl)cccc1NC(=O)c1cc(-c2ccc(O)cc2)on1,-1%,1%,-5%,i,x,3%
CC(C)NS(=O)(=O)c1ccc(OCC(=O)Nc2ccc3c(c2)OCO3)c(Cl)c1,1%,0%,-5%,i,>77,-2%
COc1ccc2oc(=O)c(NC(=O)C3CCCCC3)cc2c1,-1%,0%,7%,i,5.2*,-1%
c1ccc(CNCCN2CCNCC2)nc1,-4%,-2%,4µM*,i,>77,3%
Nc1nc(CN2CCN(Cc3ccc4c(c3)OCO4)CC2)nc(Nc2ccccc2)n1,-4%,0%,-7%,i,14*,6%
O=c1c(-c2cccc(Cl)c2)nc2cncnc2n1C1CC1,2%,0%,-4%,i,x,-12%
Oc1c(C(Nc2ccccn2)c2ccccn2)ccc2cccnc12 (stereo unspecified),1%,0%,3.2µM*,i,>77,-7%
CCNC(=O)[C@@H]1O[C@@H](n2cnc3c(NCc4ccccc4)ncnc32)[C@@H](O)[C@H]1O,x,x,-8%,i,x,1%
CSC1=Nc2sc3c(c2C2=NCCN12)CCCC3,2%,0%,3%,i,6.4*,-6%
CCOC(=O)c1c(C)[nH]c(C(=O)CN2CCOCC2)c1C,-1%,1%,-1%,i,i,-2%
CCOc1cc(C(=O)Nc2ccc(S(=O)(=O)Nc3cc(C)on3)cc2)cc(OCC)c1OCC,0%,-1%,3%,i,>77,-4%
SMILES,BRCT inh green,BRCT PPI red,Hsp90 Hop PPI,YjeE inh,GBA mod,Pol III holo inh
CO[C@@H]1COC(=O)CC=C[C@@H](C)[C@@H]2C=C[C@H](O)[C@@H](COC(=O)C/C=C\[C@H]1C)O2,0%[15.4 µM],-1%[15.4 µM],x,x,x,x
Cc1cc(N)c2ccccc2[n+]1CCCCCCCCCC[n+]1c(C)cc(N)c2ccccc21,-3%[3.08 µM],-1%,u,u,x,16µM*!
Cn1c(NC(=O)c2ccccc2C(F)(F)F)cc(=O)n(C)c1=O,-1%,-2%,0%,i,x,-5%
CCc1nnc(NC(=O)c2ccc(S(=O)(=O)N3CCCCC3C)cc2)s1 (stereo unspecified),-1%,0%,0%,i,>77,-5%
COCCCn1c2nc3ccccc3nc2c2c(=O)n(Cc3ccc(Cl)cc3)cnc21,-3%,0%,-2%,i,7.3*,-10%
CCOC(=O)c1ccc(NC(=O)c2ccc(CN3CCOCC3)cc2)cc1,-1%,0%,-4%,i,x,-6%
CCN(CC)S(=O)(=O)c1ccc(S(=O)(=O)Nc2cc3c(cc2C(C)=O)OCO3)cc1,1%,0%,-6%,i,15*,-2%
O=C(CCCCCNc1nc(=S)[nH]c2ccccc12)N1CCN(c2ccccn2)CC1,-3%,1%,-4%,i,5.7*,-3%
CC1CCN(c2nc(-c3ccco3)c3c(c2C#N)CC(C)(C)OC3)CC1,3%,-1%,25µM*,i,x,-5%
NC1=NC(=Nc2ccccc2)c2ccccc21,-2%,0%,-3%,i,10*,1%
O=C(CN1C2=NCCCN2c2ccccc21)c1ccc2c(c1)OCO2,1%,0%,-2%,i,>77,-1%
COc1ccc2c(c1)c(=O)oc1cc(OCC(=O)NC3CC3)ccc12,-2%,-1%,-2%,i,>77,16µM*
Oc1cccc(Nc2nc(NCC3CCCO3)c3ccccc3n2)c1 (stereo unspecified),0%,0%,-4%,i,7.6*,-10%
COc1cc(C2Nc3ccc4ncccc4c3C3=C2C(=O)CCC3)cc(OC)c1O (stereo unspecified),-8%,-3%,-8%,i,>77,-1%
CCc1c(C)sc(NC(=O)c2cccs2)c1C(=O)OC(C)C,1%,0%,25µM*,i,x,-11%
Cc1ccc(-c2noc(CCC(=O)NCCN3CCc4ccccc4C3)n2)cc1,1%,-1%,3%,i,15*,-5%
Cc1ccc(C[C@H](Cc2nc3ccccc3[nH]2)c2nc3ccccc3[nH]2)cc1,x,x,0%,i,x,-4%
N#C/C(C(N)=O)=c1/ccc2c(c1)N1C3=C(CCCC3)CC3CCCCC31N=2 (stereo unspecified),-1%,-1%,u,40µM*,u,1%
Cc1noc(C)c1C(=O)OCC(=O)c1c[nH]c2ccccc12,0%,1%,-9%,i,8.3*,2%
O=C1CCCC2=C1C(c1ccco1)Nc1ccc3ccccc3c12 (stereo unspecified),-4%,-5%,-7%,i,x,25µM*
CCOC(=O)C1=C(C)NC(=O)NC1c1ccc(OCC(=O)OC)c(OC)c1 (stereo unspecified),0%,0%,-2%,i,>77,-4%
COC(=O)Cn1c(=N)n(CCN2CCCCC2)c2ccccc21,0%,0%,-1%,i,>77,-2%
COCCNC(=O)c1ccc(NS(=O)(=O)c2cc(C)ccc2C)cc1,1%,0%,-4%,i,7.1*,-3%
CC1=NNC(=S)NCCCN2CCN(CCCNC(=S)NN=C(C)C=NNC(=S)NCCCN3CCN(CCCNC(=S)NN=C1)CC3)CC2,-3%[15.4 µM],0%[15.4 µM],4µM*,i,x,-13%[11.4 µM]
COc1ccc2nc(N3CCCC3)c(C#N)cc2c1,-11%,-1%,25µM*,i,>77,-7%
